The list is not random: actives were taken first. Their share in the collection is about 1.8%.
LGR2 antag = blocks bursicon-induced cAMP signaling via Drosophila LGR2; AID 720647; 0.35% of 380,000 active; inhibition, % at 9.99 µM; HEK293 LGR2, CRE-luciferase, bursicon-stimulated, 4 h;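 active = drop in luminescence signal, shown as inhibition above about 50% in the replicate tests, limit read from the data, passing the limit was not always enough; inconclusive = probably only some replicates passing the limit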;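 note: agonist challenge used bursicon conditioned medium at about half maximal strength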
PAX8 inh HTS = lowers PAX8-driven luciferase in RMG-I cells; AID 652154; inhibition, % at 12.6 µM; RMG-I TPO-luciferase reporter, SteadyGlo, 24 h; 1.2% of 360,000 active;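 active = mean replicate inhibition at least 60% with every replicate also reaching 60%; inconclusive = only one of the two criteria is met; inactive = mean below 60% and not all replicates reaching 60%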;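 note: luciferase light reporting Pax8 driven TPO promoter activity; plate controls were median of neutral control wells for no effect and mitoxantrone controls for full effect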
F508del corr = correctors of CFTR F508del function in bronchial epithelial cells; CFBE cells, YFP halide quenching; stimulated with forskolin plus potentiator P3; % fluorescence drop versus neutral controls; activity (quench increase), % at 7.58 µM; 0.36% of 350,000 active;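 active = mean added fluorescence quench of at least 8% versus neutral control, with both replicates also reaching 8%; inconclusive = only one of the mean or replicate conditions met; inactive = mean below 8% and not both replicates reaching 8%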;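 note: cells transiently co-express mutant CFTR-F508del with the halide-sensitive YFP; corrector assay measuring rescue of mutant channel to the surface after 24 h compound exposure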
EWS-Fli inh = EWS/Fli transcriptional activity inhibition. inhibition, % at 12.6 µM. 0.67% of 350,000 active. A673 NR0B1-luciferase reporter, viability-normalised;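 active = mean inhibition of at least 50% after viability correction, with every replicate also passing that limit; inconclusive = mean reaches 50% but only one of two replicates passes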;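 note: firefly luciferase signal divided by Alamar Blue viability fluorescence both relative to DMSO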
An asterisk follows results filed as active.

Results for O=C1c2ccccc2C(=O)N1CCCCCCc1ccccc1 ?
LGR2 antag: 5.4; PAX8 inh HTS: -13.7; F508del corr: 4.0; EWS-Fli inh: -8.2

How did COc1cccc(C#Cc2ccc([C@H]3[C@@H](CO)N(C(=O)C4CCC4)[C@H]3C#N)cc2)c1 do in these assays?
LGR2 antag: 13.4; PAX8 inh HTS: 71.5*; F508del corr: 4.0; EWS-Fli inh: -26.4

Results for O=C(Nc1ccc(C(F)(F)F)cc1)Nc1ccc2c(c1)[C@@H]1C[C@@H](CC(=O)N3CCc4ccccc4C3)O[C@H](CO)[C@@H]1O2 ?
LGR2 antag: 4.4; PAX8 inh HTS: 75.9*; F508del corr: -0.9; EWS-Fli inh: -0.5

How did O=C1N(CCS(=O)(=O)c2ccccc2)Cc2ccccc2[C@@H]2OC(c3ccc(OCCCO)cc3)=N[C@]12CCS(=O)(=O)c1ccccc1 do in these assays?
PAX8 inh HTS: 4.1; F508del corr: -4.7; EWS-Fli inh: 15.7

Results for CC(C)(C)c1ccc(-n2nc(C#N)c(Cl)cc2=O)cc1 ?
LGR2 antag: 100.7*; PAX8 inh HTS: 111.5*; F508del corr: -9.6; EWS-Fli inh: 57.8*

Results for COC(=O)c1sccc1N/N=C/c1cccc(OC)c1O ?
LGR2 antag: 77.4*; PAX8 inh HTS: 6.8; EWS-Fli inh: 32.4

How did NC1=NC[C@H](c2ccccc2)N1CCc1cc(C(F)(F)F)cc(C(F)(F)F)c1 do in these assays?
LGR2 antag: 15.9; PAX8 inh HTS: -6.2; F508del corr: 1.4; EWS-Fli inh: 61.3*

How did Cc1cc(OCc2nc(N)nc(N)c2-c2ccc(Cl)c(Cl)c2)ccc1[N+](=O)[O-] do in these assays?
LGR2 antag: 21.9; PAX8 inh HTS: 43.8; F508del corr: 5.0; EWS-Fli inh: 63.5*

What do the screens show for `COC(=O)c1sccc1N/N=C/c1ccc(OC)c(OC)c1OC`?
LGR2 antag: -27.2; PAX8 inh HTS: -162.7; F508del corr: -0.7; EWS-Fli inh: -104.9

How did CC1CCc2ccccc2N1C(N)=Nc1ccccc1 (configuration not stated) do in these assays?
LGR2 antag: -0.4; PAX8 inh HTS: 21.2; F508del corr: 1.3; EWS-Fli inh: 12.3

What do the screens show for `CN(C)CCn1c2ccccc2c2nc3ccc([N+](=O)[O-])cc3cc21`?
LGR2 antag: -6.0; PAX8 inh HTS: 75.7*; F508del corr: 13.5*; EWS-Fli inh: -19.7

Results for COc1ccc(S(=O)(=O)Nc2ccc3c(c2)C(=O)N([C@H](C)CO)C[C@@H](C)[C@H](CN(C)Cc2ccc(Cl)c(Cl)c2)OCCCC[C@@H](C)O3)cc1 ?
LGR2 antag: -16.8; PAX8 inh HTS: 66.3*; F508del corr: 2.5; EWS-Fli inh: 20.0

How did Oc1c(C(Nc2nccs2)c2ccc(C(F)(F)F)cc2)ccc2cccnc12 (configuration not stated) do in these assays?
LGR2 antag: 20.8; PAX8 inh HTS: 85.0*; F508del corr: 0.9; EWS-Fli inh: inconclusive

How did CN(C)C(=O)CSc1ncnc2scc(-c3ccccc3)c12 do in these assays?
LGR2 antag: -17.3; PAX8 inh HTS: 6.7; F508del corr: 1.8; EWS-Fli inh: 4.3

How did C=CCNC(=O)c1onc(CSc2nc3ccccc3[nH]2)c1C(=O)NCC=C do in these assays?
LGR2 antag: -9.6; PAX8 inh HTS: 2.9; F508del corr: 0.7; EWS-Fli inh: 1.2

How did O=C(Nc1ccn(Cc2c(F)c(F)cc(F)c2F)n1)c1cccc(Cn2cc([N+](=O)[O-])cn2)c1 do in these assays?
LGR2 antag: 13.1

What do the screens show for `CC(NS(=O)(=O)c1cccc(Cl)c1F)[C@H](O)c1ccccc1` (some centres not stated)?
LGR2 antag: 5.6; PAX8 inh HTS: -14.4; F508del corr: -2.8; EWS-Fli inh: -1.0

How did CC(=O)c1ccc(-c2ccc(-c3cc(=O)oc4c(C(C)C)ccc(C)c34)cc2)cc1 do in these assays?
LGR2 antag: 0.3; PAX8 inh HTS: 17.6; F508del corr: -5.2; EWS-Fli inh: 10.1

What do the screens show for `C#CC[N+]1(CC#Cc2ccccc2)CCCC1`?
LGR2 antag: 19.9

What do the screens show for `COC(=O)/C=C/c1ccccc1S(=O)(=O)N(Cc1ccccc1)Cc1ccco1`?
LGR2 antag: -3.2; PAX8 inh HTS: 42.7; F508del corr: 8.3*; EWS-Fli inh: 2.0

What do the screens show for `Cc1ccc(S(=O)(=O)N2CCOCC2)cc1C(=O)Nc1nc(-c2ccccn2)cs1`?
LGR2 antag: 7.6; PAX8 inh HTS: 50.9; F508del corr: 3.4; EWS-Fli inh: -1.3

How did O=S(=O)(NCC[C@H]1CC[C@@H](NS(=O)(=O)c2cccc(F)c2)[C@H](CO)O1)c1cccc(F)c1 do in these assays?
LGR2 antag: -6.5; PAX8 inh HTS: 3.3; F508del corr: 0.6; EWS-Fli inh: -11.2

Results for COc1ccc(NC(=O)Nc2ccc3c(c2)[C@@H]2C[C@@H](CC(=O)N4CCc5ccccc5C4)O[C@H](CO)[C@@H]2O3)cc1 ?
LGR2 antag: 4.8; PAX8 inh HTS: 71.3*; F508del corr: 0.5; EWS-Fli inh: -6.0

How did CN(CCc1ccccc1)C(c1ccnc2ccccc12)c1nnnn1-c1ccc2c(c1)OCCO2 (configuration not stated) do in these assays?
LGR2 antag: 19.2; PAX8 inh HTS: 21.8; F508del corr: 1.7; EWS-Fli inh: 18.8

Results for CC(C)(C)c1ccc(C(=O)NCCOc2ccccc2)cc1 ?
LGR2 antag: 62.1*; PAX8 inh HTS: -6.5; F508del corr: -2.8; EWS-Fli inh: 64.2*

How did COc1cc(C(=O)NC2CCCc3ccccc32)cc(OC)c1C (configuration not stated) do in these assays?
LGR2 antag: 6.4; PAX8 inh HTS: 5.2; F508del corr: 0.3; EWS-Fli inh: 10.2

How did N/C(=N\OC(=O)c1ccc(Br)o1)c1ccccn1 do in these assays?
LGR2 antag: 73.9*; PAX8 inh HTS: -11.5; F508del corr: -0.7; EWS-Fli inh: 10.9

What do the screens show for `O=C(C#Cc1ccccc1)c1cccc([N+](=O)[O-])c1`?
LGR2 antag: -7.3; F508del corr: 7.1; EWS-Fli inh: 66.7*

What do the screens show for `CC(C)C[C@H](NC(=O)c1nc[nH]c1C(=O)NC(c1ccccc1)c1ccccc1)C(=O)OC(C)(C)C`?
LGR2 antag: 22.7; PAX8 inh HTS: 67.5*; F508del corr: -0.3; EWS-Fli inh: 23.4

Results for Cc1ccc(-c2csc3ncnc(Sc4nnc(CN5CCCCCC5=O)o4)c23)cc1 ?
PAX8 inh HTS: 110.7*

What do the screens show for `C[C@@H]1CN([C@H](C)CO)C(=O)c2cc(NC(=O)Nc3cccc4ccccc34)ccc2O[C@H]1CN(C)Cc1ccc2c(c1)OCO2`?
LGR2 antag: 20.5; PAX8 inh HTS: 29.7; F508del corr: -0.8; EWS-Fli inh: 10.6

Results for CC[C@@]1(O)C(=O)OCc2c1cc1n(c2=O)Cc2cc3c(CN(C)C)c(O)ccc3nc2-1 ?
LGR2 antag: 96.8*; PAX8 inh HTS: 101.8*; F508del corr: 26.0*; EWS-Fli inh: 63.4*
